In all, about 39,000 compounds went through this assay and about 1,500 (3.8%) were called active. The entries come from a sample that favours actives as a whole.
The molecules below were run on HSkMC (human skeletal muscle cells) (assay: cytotoxicity call (relative viability < 0.9)). Settings: 10 µM.

| Compound | cytotoxicity call |
| --- | --- |
| C[C@H]1CN([C@@H](C)CO)C(=O)Cc2cc(NC(=O)Nc3ccc(C(F)(F)F)cc3)ccc2O[C@@H]1CN(C)Cc1ccc2c(c1)OCO2 | inactive |
| COc1ccc(S(=O)(=O)N(C)C[C@H]2Oc3ccc(NC(=O)Cc4ccccc4)cc3C(=O)N([C@H](C)CO)C[C@@H]2C)cc1 | active |
| C[C@H](CO)N1C[C@H](C)[C@H](CN(C)Cc2ccc(Cl)c(Cl)c2)Oc2ccc(NS(=O)(=O)c3ccc(F)cc3)cc2CC1=O | inactive |
| C[C@@H]1CN([C@H](C)CO)C(=O)c2cc(NC(=O)Cc3cn(C)c4ccccc34)ccc2O[C@@H]1CN(C)Cc1ccc(C(=O)Nc2ccccc2N)cc1 | inactive |
| COc1ccc(S(=O)(=O)Nc2ccc3c(c2)C(=O)N([C@H](C)CO)C[C@@H](C)[C@@H](CN(C)Cc2ccc(-c4ccccc4)cc2)O3)cc1 | active |
| CCCCc1oc2ccccc2c1C(=O)c1cc(I)c(OCCN(CC)CC)c(I)c1.Cl | inactive |
| C[C@@H]1CN([C@H](C)CO)C(=O)c2c(c3ccccc3n2C)-c2ccccc2CO[C@H]1CN(C)C(=O)c1cc(Cl)cc(Cl)c1 | active |
| C[C@@H]1CN([C@@H](C)CO)C(=O)c2c(c3ccccc3n2C)-c2ccccc2CO[C@@H]1CN(C)Cc1ccccc1C(F)(F)F | active |
| Clc1ccc(-c2nnc(Nc3ccccc3)s2)c(Cl)c1 | inactive |
| C[C@H]1CN([C@@H](C)CO)C(=O)Cc2cc(NC(=O)Nc3ccc(C(F)(F)F)cc3)ccc2O[C@H]1CN(C)Cc1ccc(C(=O)O)cc1 | inactive |
| COc1ccccc1C#Cc1ccc2c(c1)O[C@@H](CN(C)C(C)=O)[C@@H](C)CN([C@H](C)CO)S2(=O)=O | inactive |
| CCCNC(=O)N1C[C@H](O)COC[C@@H]2O[C@@H](CC(=O)NCc3ccncn3)CC[C@H]21 | inactive |
| C[C@H](CO)N1C[C@H](C)[C@@H](CN(C)S(=O)(=O)c2cccs2)Oc2ccc(NS(=O)(=O)c3cccs3)cc2CC1=O | inactive |
| COC(=O)Cn1c(=N)n(C)c2ccccc21 | inactive |
| NC1CCCCC1N.O=C1[O][Pt][O]C1=O (centres undefined) | inactive |
| C=CC[C@@H](CC(=O)N(CCO)Cc1ccccc1)C(=O)N[C@@H](COC(=O)[C@@H](CC=C)CC(=O)OC(C)(C)C)Cc1c[nH]c2ccccc12 | inactive |
| COCC#Cc1cnc2c(c1)C(=O)N([C@H](C)CO)C[C@H](C)[C@H](CN(C)C(=O)Nc1ccccc1OC)O2 | inactive |
| C[C@H]1CN([C@@H](C)CO)C(=O)c2cccc(NC(=O)Nc3ccc(C(F)(F)F)cc3)c2O[C@H]1CN(C)Cc1ccc(C(F)(F)F)cc1 | inactive |
| Cc1noc(C)c1S(=O)(=O)Nc1ccc2c(c1)C(=O)N([C@H](C)CO)C[C@@H](C)[C@@H](CN(C)Cc1ccc(C(F)(F)F)cc1)OCCCC[C@H](C)O2 | inactive |
| CC(C)(C)[S@@](=O)N1Cc2cc(C(=O)N3CCc4ccccc4C3)nc(-c3cccc(-c4ccncc4)c3)c2[C@H]1CCO | inactive |

| Compound | cytotoxicity call |
| --- | --- |
| COC(=O)[C@@]12OC[C@]34[C@H]([C@@H](O)[C@@H]1O)[C@@]1(C)CC(=O)C(=O)[C@H](C)[C@@H]1C[C@H]3OC(=O)[C@H](OC(=O)/C=C(\C)C(C)C)[C@@H]24 | active |
| C[C@@H]1CN([C@H](C)CO)C(=O)c2cc(NS(=O)(=O)c3ccc(Cl)cc3)ccc2O[C@@H](C)CCCCO[C@@H]1CN(C)C(=O)NC1CCCCC1 | inactive |
| CN1CCC2(CC1)CN(C(=O)CNC(N)=O)CCCN2C | inactive |
| CC(C)c1c(O)ccc2c1CCC1C(C)(C)C(=O)CCC21C (centres undefined) | inactive |
| C[C@@H]1CCCCO[C@@H](CN(C)Cc2ccc(C(F)(F)F)cc2)[C@H](C)CN([C@@H](C)CO)C(=O)c2cc(NC(=O)Nc3ccc4c(c3)OCO4)ccc2O1 | inactive |
| CCCNC(=O)c1cc2c(c(-c3cccc(-c4cc5ccccc5o4)c3)n1)[C@@H](CCO)N(C(=O)NC(C)C)C2 | inactive |
| O=C(C[C@@H]1CC[C@H]2[C@@H](COC[C@H](O)CN2S(=O)(=O)c2ccc(F)cc2)O1)N[C@H]1CCN(Cc2ccccc2)C1 | inactive |
| C/C=C/c1cccc(-c2nc(C(=O)NCc3ccc(OC)cc3)cc3c2[C@@H](CCO)N([S@@](=O)C(C)(C)C)C3)c1 | inactive |
| C[C@H]1CN([C@@H](C)CO)C(=O)Cc2cc(NS(C)(=O)=O)ccc2O[C@@H]1CN(C)Cc1ccc2c(c1)OCO2 | inactive |
| C[C@@H]1CN([C@@H](C)CO)C(=O)c2cc(NS(=O)(=O)c3ccc(Cl)cc3)ccc2O[C@@H](C)CCCCO[C@H]1CN(C)C(=O)C1CCCCC1 | inactive |
| Cc1ccc(-c2ccc3c(c2)O[C@@H](CN(C)C(=O)NC(C)C)[C@H](C)CN([C@H](C)CO)S3(=O)=O)cc1 | inactive |
| C[C@@H]1CN([C@H](C)CO)C(=O)c2cc(NC(=O)Cc3ccccc3)ccc2O[C@@H](C)CCCCO[C@@H]1CN(C)C(=O)C1CCCCC1 | inactive |
| C[C@H](CO)N1C[C@H](C)[C@H](CN(C)Cc2ccc(C(F)(F)F)cc2)Oc2c(NC(=O)Nc3ccccc3)cccc2C1=O | inactive |
| C[C@@H]1CN([C@H](C)CO)C(=O)c2cc(NC(=O)CCCN(C)C)ccc2O[C@@H]1CN(C)C(=O)NC1CCCCC1 | inactive |
| C[C@H](CO)N1C[C@H](C)[C@H](CN(C)C(=O)Nc2ccc(C(F)(F)F)cc2)OCCCC[C@H](C)Oc2ccc(NC(=O)Nc3ccc(C(F)(F)F)cc3)cc2C1=O | active |
| C[C@H]1CCCCO[C@@H](CN(C)S(C)(=O)=O)[C@@H](C)CN([C@@H](C)CO)C(=O)c2cc(N(C)C)ccc2O1 | inactive |
| C[C@@H]1CCCCO[C@@H](CN(C)Cc2ccc(Cl)c(Cl)c2)[C@@H](C)CN([C@@H](C)CO)C(=O)c2cc(NC(=O)Cc3ccccc3)ccc2O1 | inactive |
| C[C@@H]1CN([C@H](C)CO)C(=O)c2cccc(NS(=O)(=O)c3ccccc3)c2O[C@@H]1CN(C)Cc1ccc(Cl)c(Cl)c1 | inactive |
| COc1ccc(S(=O)(=O)N(C)C[C@H]2Oc3c(NC(=O)Nc4c(C)noc4C)cccc3C(=O)N([C@@H](C)CO)C[C@H]2C)cc1 | inactive |
| C[C@H]1CN([C@@H](C)CO)C(=O)Cc2cc(NC(=O)Cc3cn(C)c4ccccc34)ccc2O[C@@H]1CN(C)Cc1ccc(Oc2ccccc2)cc1 | inactive |

| Compound | cytotoxicity call |
| --- | --- |
| CCC(=O)Oc1ccc2c(c1)CCC1C2CCC2(C)C1CC(OC(=O)CC)C2OC(=O)CC (centres undefined) | inactive |
| COc1ccc(NC(=O)Nc2cccc3c2O[C@@H](CN(C)Cc2ccc(C(F)(F)F)cc2)[C@@H](C)CN([C@H](C)CO)C3=O)cc1 | inactive |
| C[C@@H]1CN([C@H](C)CO)C(=O)Cc2cc(NC(=O)Nc3ccc(F)cc3)ccc2O[C@H]1CN(C)CC1CCCCC1 | inactive |
| Cc1n[nH]c(NCc2ccco2)nc1=O | inactive |
| C[C@@H]1CCCCO[C@@H](CN(C)C(=O)Nc2ccc3c(c2)OCO3)[C@@H](C)CN([C@H](C)CO)C(=O)c2cc(NC(=O)CCCCCC(=O)Nc3ccccc3N)ccc2O1 | inactive |
| Cc1noc(C)c1NC(=O)Nc1ccc2c(c1)C(=O)N([C@@H](C)CO)C[C@H](C)[C@@H](CN(C)S(=O)(=O)c1ccc(Cl)cc1)OCCCC[C@@H](C)O2 | inactive |
| CCC(=O)N[C@H]1C=C[C@H](CC(=O)OC)O[C@@H]1CO | inactive |
| C[C@H](CO)N1C[C@H](C)[C@@H](CN(C)Cc2ccc(Oc3ccccc3)cc2)Oc2ccc(NS(=O)(=O)c3ccc(Cl)cc3)cc2C1=O | inactive |
| N=C(N)N.O=C(O)O | inactive |
| CCS(=O)(=O)NCC[C@H]1CC[C@H](NC(=O)C2CC2)[C@@H](CO)O1 | inactive |
| CC(C)=CCc1c2c(c3occ(-c4ccc(O)c(O)c4)c(=O)c3c1O)C=CC(C)(C)O2 | active |
| C=CCC[C@H](Cc1ccc(F)cc1)C(=O)O[C@@H](CNC(=O)[C@@H](CC=C)CC(=O)N[C@@H](CO)Cc1ccccc1)c1ccccc1 | inactive |
| C[C@H]1CN([C@@H](C)CO)C(=O)c2cccc(NC(=O)c3ccc(-c4nccs4)cc3)c2O[C@H]1CN(C)C(=O)Nc1ccc(C(F)(F)F)cc1 | inactive |
| C[C@@H]1CN([C@H](C)CO)C(=O)Cc2cc(NC(=O)Nc3ccc(C(F)(F)F)cc3)ccc2O[C@H]1CN(C)Cc1ccc(Cl)c(Cl)c1 | active |
| Clc1ccc(C(Cn2ccnc2)OCc2ccsc2Cl)c(Cl)c1 (centres undefined) | inactive |
| C[C@@H]1CN([C@H](C)CO)C(=O)c2cc(NC(=O)Nc3ccc(C(F)(F)F)cc3)ccc2O[C@@H]1CN(C)C(=O)Nc1ccccc1 | inactive |
| C[C@@H]1CCCCO[C@H](CN(C)Cc2ccccc2)[C@@H](C)CN([C@H](C)CO)C(=O)c2cc(NS(=O)(=O)c3ccccc3)ccc2O1 | inactive |
| C[C@@H]1CCCCO[C@@H](CN(C)CC2CCCCC2)[C@H](C)CN([C@@H](C)CO)C(=O)c2cc(NC(=O)Nc3ccc(C(F)(F)F)cc3)ccc2O1 | active |
| C=CCN1C(=O)[C@@]2(O[C@@H](CCO)[C@H]([Si](C)(C)c3ccc(OC)cc3)[C@H]2C)c2cc(N(C=O)c3ccccc3)ccc21 | active |

— the antibiotic and cytotoxicity screens of Wong et al. (2023)
